Experimental findings from paper PMC7862700, “An all-to-all approach to the identification of sequence-specific readers for epigenetic DNA modifications on cytosine” are described below.

Holding throughout (assay): DAPPL (digital affinity profiling via proximity ligation, sequencing); 10 mM Tris-HCl pH 7.5, 50 mM NaCl, 1 mM DTT, 4% glycerol, room temperature, 30 min; GST-TFs on glutathione beads, 16-mer random dsDNA library, 0.1% formaldehyde crosslink after washing; high values mean tight binding
The target of one assay is T1, FLI1 (Homo sapiens, UniProt Q01543 1-452).
T1 sequence: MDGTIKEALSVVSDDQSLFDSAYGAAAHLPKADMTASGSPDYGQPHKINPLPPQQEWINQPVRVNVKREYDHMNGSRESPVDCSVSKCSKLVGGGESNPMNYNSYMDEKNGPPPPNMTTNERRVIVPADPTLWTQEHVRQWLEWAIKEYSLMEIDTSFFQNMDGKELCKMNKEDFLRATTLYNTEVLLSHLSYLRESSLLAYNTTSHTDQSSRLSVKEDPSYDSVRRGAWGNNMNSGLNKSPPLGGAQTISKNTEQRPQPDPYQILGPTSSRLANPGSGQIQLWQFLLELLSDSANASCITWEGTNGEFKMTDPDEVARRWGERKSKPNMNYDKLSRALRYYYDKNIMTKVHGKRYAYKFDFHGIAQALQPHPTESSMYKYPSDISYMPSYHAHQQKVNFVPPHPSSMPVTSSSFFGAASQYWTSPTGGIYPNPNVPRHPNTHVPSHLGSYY
The settings on record: protein: recombinant; tags: N-terminal GST; dsDNA, one strand shown. The method, boiled down: (§1)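 Pools of DNA-barcoded human transcription factors, expressed in yeast as GST fusions on glutathione beads and combined with a tag-only sample, were incubated with 200 nmole of a 16-mer random double-stranded DNA library. Incubation took 30 min at room temperature in Tris/NaCl/DTT/glycerol buffer and was followed by washing, 0.1% formaldehyde crosslinking, proximity ligation (BsaI/T4 ligase, 1 h, 37 °C), PCR amplification and sequencing on an Illumina NextSeq500. Binding signal is the ratio of a hexamer's read frequency for a factor to its frequency for the tag-only sample.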

The next assay has as its target T2, ELK1 (Homo sapiens, UniProt P19419 1-428).
T2 sequence: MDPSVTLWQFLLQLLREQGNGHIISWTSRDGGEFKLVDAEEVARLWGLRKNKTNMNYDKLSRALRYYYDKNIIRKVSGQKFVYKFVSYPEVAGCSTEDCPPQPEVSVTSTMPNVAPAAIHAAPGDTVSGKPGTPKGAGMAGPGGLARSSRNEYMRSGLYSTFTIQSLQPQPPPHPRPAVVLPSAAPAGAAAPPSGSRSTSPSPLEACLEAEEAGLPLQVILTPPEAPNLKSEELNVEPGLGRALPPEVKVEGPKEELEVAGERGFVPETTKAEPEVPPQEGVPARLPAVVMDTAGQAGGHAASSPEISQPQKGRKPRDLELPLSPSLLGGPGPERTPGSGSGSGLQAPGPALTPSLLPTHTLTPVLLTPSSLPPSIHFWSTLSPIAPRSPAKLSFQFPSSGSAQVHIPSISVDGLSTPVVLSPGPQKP
The settings on record: protein: recombinant; tags: N-terminal GST; dsDNA, one strand shown. The method, boiled down: as §1

For a further assay, the target named is T3, GABPA (Homo sapiens, UniProt Q06546 1-454).
T3 sequence: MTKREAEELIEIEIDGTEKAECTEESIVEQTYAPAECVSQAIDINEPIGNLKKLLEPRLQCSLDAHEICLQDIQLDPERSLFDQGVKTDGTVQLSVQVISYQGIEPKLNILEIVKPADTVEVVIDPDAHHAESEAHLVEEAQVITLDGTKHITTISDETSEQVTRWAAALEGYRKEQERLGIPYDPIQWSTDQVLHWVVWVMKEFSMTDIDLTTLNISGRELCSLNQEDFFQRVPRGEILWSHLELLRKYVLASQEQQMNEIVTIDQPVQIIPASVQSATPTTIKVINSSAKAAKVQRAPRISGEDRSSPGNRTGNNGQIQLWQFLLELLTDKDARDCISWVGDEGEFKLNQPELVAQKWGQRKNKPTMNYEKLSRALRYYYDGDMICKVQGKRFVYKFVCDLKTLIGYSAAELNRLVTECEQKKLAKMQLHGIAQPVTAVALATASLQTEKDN
As to conditions: protein: recombinant; tags: N-terminal GST; dsDNA, one strand shown. The method, boiled down: as §1

For the next assay, the target named is T4, ERG (Homo sapiens, UniProt P11308 1-479).
T4 sequence: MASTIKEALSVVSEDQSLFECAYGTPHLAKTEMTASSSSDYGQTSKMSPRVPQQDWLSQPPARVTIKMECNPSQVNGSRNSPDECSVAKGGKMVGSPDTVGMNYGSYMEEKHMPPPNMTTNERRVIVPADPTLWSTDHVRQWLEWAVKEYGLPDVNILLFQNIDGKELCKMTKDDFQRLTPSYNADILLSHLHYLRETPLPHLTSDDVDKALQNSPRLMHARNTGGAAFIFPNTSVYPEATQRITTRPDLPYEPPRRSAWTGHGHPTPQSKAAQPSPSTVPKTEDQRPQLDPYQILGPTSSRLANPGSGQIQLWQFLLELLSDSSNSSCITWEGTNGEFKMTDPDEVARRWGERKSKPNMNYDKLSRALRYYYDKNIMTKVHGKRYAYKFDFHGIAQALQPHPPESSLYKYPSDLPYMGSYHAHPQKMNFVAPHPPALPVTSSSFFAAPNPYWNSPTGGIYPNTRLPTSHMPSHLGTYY
The settings on record: protein: recombinant; tags: N-terminal GST; dsDNA, one strand shown. In outline:
as §1

For another assay, the target named is ELF1 (Homo sapiens, UniProt P32519 1-619). The settings on record: protein: recombinant; tags: N-terminal GST; dsDNA, one strand shown. In outline: as §1
For a further assay, the target named is T5, EHF (Homo sapiens, UniProt Q9NZC4 1-300).
T5 sequence: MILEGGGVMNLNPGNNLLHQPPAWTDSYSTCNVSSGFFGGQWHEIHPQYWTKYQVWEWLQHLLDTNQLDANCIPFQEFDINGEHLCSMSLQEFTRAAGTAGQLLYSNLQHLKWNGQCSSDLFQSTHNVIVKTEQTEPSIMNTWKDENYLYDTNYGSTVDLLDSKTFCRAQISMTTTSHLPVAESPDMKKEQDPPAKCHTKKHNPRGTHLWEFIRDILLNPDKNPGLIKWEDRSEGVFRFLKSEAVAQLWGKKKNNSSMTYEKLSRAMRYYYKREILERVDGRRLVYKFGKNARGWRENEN
As to conditions: protein: recombinant; tags: N-terminal GST; dsDNA, one strand shown. In outline:
as §1

A further assay concerns the target SPI1 (Homo sapiens, UniProt P17947 1-270). The settings on record: protein: recombinant; tags: N-terminal GST; dsDNA, one strand shown. In outline: as §1
The target in a further assay is T6, ELK3 (Homo sapiens, UniProt P41970 1-407).
T6 sequence: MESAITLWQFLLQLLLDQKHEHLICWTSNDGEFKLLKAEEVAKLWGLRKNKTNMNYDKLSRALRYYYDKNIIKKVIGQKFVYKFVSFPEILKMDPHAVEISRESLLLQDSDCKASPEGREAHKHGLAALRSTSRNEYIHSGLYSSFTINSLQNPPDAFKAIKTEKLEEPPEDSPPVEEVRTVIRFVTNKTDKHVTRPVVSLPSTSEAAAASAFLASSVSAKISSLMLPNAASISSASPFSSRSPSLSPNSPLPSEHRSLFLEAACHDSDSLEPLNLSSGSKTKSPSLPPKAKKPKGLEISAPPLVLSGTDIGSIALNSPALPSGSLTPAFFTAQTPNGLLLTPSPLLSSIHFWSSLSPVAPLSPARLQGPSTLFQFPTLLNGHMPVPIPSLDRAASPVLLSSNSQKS
As to conditions: protein: recombinant; tags: N-terminal GST; dsDNA, one strand shown. The method, boiled down: as §1

The target of another assay is T7, FEV (Homo sapiens, UniProt Q99581 1-238).
T7 sequence: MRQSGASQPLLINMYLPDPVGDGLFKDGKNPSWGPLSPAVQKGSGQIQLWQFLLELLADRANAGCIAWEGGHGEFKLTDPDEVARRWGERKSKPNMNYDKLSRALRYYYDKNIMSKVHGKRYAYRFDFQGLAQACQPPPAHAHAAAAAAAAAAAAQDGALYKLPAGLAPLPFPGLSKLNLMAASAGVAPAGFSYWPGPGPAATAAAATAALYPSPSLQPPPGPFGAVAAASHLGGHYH
As to conditions: protein: recombinant; tags: N-terminal GST; dsDNA, one strand shown. In outline: as §1

The next assay addresses ETV5 (Homo sapiens, UniProt P41161 1-510). As to conditions: protein: recombinant; tags: N-terminal GST; dsDNA, one strand shown. In outline:
as §1

A further assay concerns the target HSF1 (Homo sapiens, UniProt Q00613 1-529). The settings on record: protein: recombinant; tags: N-terminal GST; chain copies: 3; dsDNA, one strand shown. In outline: as §1
The target of another assay is T8, SPIC (Homo sapiens, UniProt Q8N5J4 1-248).
T8 sequence: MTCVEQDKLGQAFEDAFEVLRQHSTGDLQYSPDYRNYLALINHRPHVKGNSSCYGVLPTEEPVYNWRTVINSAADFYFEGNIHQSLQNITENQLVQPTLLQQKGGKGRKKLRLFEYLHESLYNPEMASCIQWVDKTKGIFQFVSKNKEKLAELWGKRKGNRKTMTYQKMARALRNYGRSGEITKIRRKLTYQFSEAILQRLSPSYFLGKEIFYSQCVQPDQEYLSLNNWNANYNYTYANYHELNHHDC
As to conditions: protein: recombinant; tags: N-terminal GST; dsDNA, one strand shown. The method, boiled down: as §1

The next assay addresses ELF4 (Homo sapiens, UniProt Q99607 1-663). As to conditions: protein: recombinant; tags: N-terminal GST; dsDNA, one strand shown. The method, boiled down:
as §1

Another assay deals with T9, ELK4 (Homo sapiens, UniProt P28324-2 1-405).
T9 sequence: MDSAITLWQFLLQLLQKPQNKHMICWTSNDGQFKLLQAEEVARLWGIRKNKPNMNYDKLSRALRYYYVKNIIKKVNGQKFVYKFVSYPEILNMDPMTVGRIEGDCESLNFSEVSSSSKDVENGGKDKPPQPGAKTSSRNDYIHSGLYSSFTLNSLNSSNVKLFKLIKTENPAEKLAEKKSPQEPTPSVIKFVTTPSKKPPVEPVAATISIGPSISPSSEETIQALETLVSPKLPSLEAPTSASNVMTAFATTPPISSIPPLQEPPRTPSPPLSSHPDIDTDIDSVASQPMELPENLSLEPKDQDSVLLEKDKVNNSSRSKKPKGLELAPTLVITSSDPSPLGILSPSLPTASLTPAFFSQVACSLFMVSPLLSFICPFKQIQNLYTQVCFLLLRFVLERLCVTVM
As to conditions: protein: recombinant; tags: N-terminal GST; dsDNA, one strand shown. The method, boiled down: as §1

The target in a further assay is T10, ETV2 (Homo sapiens, UniProt O00321 1-342).
T10 sequence: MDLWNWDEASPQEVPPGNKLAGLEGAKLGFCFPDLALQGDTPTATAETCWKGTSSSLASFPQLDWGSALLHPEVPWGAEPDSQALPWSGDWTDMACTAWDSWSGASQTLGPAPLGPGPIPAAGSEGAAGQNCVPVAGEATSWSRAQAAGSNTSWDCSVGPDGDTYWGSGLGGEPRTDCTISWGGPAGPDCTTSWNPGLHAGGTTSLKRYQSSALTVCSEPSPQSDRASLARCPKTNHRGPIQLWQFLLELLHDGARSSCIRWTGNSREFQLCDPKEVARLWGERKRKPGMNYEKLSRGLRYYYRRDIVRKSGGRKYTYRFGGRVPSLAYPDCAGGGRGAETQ
The settings on record: protein: recombinant; tags: N-terminal GST; dsDNA, one strand shown. In outline:
as §1

Another assay addresses T11, ELF3 (Homo sapiens, UniProt P78545 1-371).
T11 sequence: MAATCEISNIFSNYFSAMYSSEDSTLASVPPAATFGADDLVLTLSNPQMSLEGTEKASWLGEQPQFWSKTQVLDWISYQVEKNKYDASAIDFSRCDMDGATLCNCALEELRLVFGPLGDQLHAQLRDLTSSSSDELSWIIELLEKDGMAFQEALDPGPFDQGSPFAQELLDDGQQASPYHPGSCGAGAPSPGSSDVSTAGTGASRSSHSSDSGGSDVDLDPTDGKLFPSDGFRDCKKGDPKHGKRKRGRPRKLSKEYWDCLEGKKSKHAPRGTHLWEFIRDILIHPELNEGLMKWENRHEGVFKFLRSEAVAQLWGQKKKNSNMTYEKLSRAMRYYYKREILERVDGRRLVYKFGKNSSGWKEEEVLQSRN
As to conditions: protein: recombinant; tags: N-terminal GST; dsDNA, one strand shown. The method, boiled down: as §1

Another assay concerns the target CRX (Homo sapiens, UniProt O43186 1-299). As to conditions: protein: recombinant; tags: N-terminal GST; dsDNA, one strand shown. In outline: as §1
The next assay deals with ETV1 (Homo sapiens, UniProt P50549 1-477). The settings on record: protein: recombinant; tags: N-terminal GST; dsDNA, one strand shown. The method, boiled down: as §1
ETV1, sequence (P50549 whole entry): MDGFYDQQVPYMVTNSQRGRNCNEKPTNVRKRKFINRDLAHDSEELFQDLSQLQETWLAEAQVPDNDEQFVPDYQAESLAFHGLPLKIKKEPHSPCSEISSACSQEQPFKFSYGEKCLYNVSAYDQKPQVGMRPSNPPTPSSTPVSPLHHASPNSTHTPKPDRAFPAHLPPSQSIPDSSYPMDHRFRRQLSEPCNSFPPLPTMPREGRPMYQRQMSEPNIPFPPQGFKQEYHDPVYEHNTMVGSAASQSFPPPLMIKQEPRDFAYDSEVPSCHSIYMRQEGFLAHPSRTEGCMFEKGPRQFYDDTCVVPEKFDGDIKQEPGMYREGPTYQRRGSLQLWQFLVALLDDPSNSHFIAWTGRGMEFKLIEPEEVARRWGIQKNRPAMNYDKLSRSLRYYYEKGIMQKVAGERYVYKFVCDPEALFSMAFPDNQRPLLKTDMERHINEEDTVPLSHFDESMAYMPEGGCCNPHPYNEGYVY

ELF1, sequence (P32519 whole entry): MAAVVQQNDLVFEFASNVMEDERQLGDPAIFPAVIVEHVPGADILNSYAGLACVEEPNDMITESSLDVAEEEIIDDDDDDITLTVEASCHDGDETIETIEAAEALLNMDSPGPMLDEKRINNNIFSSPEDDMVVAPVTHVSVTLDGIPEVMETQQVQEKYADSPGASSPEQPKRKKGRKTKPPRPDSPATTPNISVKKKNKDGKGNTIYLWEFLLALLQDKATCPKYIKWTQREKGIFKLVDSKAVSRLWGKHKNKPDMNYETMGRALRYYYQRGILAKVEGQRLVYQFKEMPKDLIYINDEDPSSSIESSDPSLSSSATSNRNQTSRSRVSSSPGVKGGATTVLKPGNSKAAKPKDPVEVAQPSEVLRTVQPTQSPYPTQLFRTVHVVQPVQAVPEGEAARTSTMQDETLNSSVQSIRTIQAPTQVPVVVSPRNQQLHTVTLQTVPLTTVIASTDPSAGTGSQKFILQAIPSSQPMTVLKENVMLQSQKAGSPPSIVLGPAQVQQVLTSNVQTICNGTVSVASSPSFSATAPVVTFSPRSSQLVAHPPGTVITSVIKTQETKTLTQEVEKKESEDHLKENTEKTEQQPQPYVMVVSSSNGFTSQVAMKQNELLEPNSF
ELF4, sequence (Q99607 whole entry): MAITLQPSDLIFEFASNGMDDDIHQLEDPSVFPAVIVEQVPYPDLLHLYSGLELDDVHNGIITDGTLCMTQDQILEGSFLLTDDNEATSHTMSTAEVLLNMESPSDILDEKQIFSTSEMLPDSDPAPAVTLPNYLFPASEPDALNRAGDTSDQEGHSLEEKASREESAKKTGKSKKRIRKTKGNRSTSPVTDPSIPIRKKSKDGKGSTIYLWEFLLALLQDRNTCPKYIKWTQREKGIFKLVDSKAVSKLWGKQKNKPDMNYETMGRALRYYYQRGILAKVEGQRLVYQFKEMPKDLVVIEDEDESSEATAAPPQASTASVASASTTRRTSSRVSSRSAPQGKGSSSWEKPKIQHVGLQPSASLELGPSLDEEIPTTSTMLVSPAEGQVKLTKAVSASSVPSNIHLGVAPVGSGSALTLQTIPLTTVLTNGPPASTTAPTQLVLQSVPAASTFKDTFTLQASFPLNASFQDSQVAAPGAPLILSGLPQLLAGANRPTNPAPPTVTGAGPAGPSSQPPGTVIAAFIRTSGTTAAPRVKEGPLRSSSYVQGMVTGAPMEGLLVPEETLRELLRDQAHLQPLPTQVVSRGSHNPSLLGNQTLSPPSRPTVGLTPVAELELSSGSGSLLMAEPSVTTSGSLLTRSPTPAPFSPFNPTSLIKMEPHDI
HSF1, sequence (Q00613 whole entry): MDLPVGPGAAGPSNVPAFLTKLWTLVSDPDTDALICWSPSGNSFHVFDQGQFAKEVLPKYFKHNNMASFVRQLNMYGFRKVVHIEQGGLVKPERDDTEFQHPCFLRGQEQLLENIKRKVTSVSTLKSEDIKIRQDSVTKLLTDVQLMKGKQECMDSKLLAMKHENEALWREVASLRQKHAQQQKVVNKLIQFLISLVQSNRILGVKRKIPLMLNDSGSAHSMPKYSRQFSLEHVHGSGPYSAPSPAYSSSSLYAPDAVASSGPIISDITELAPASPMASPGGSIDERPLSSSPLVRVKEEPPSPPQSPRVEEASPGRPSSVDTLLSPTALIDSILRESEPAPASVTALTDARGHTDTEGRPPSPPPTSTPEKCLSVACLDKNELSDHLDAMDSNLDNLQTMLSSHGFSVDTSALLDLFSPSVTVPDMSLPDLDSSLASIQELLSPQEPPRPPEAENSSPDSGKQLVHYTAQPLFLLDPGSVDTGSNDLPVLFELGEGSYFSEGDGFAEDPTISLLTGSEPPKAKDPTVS
ETV5, sequence (P41161 whole entry): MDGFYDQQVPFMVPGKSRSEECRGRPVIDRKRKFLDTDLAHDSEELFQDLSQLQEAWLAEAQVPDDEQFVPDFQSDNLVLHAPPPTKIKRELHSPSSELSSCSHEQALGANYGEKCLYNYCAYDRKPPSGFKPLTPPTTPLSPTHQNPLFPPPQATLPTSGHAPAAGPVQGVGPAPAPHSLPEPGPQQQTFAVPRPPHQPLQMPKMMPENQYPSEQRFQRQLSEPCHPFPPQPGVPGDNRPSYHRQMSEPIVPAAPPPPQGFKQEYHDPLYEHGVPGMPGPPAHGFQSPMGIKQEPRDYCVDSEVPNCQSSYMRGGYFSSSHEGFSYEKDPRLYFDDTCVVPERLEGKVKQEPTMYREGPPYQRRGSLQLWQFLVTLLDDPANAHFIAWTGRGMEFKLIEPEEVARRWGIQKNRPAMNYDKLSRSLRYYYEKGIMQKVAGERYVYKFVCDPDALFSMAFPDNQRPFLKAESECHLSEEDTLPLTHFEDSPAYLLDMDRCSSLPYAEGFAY
CRX, sequence (O43186 whole entry): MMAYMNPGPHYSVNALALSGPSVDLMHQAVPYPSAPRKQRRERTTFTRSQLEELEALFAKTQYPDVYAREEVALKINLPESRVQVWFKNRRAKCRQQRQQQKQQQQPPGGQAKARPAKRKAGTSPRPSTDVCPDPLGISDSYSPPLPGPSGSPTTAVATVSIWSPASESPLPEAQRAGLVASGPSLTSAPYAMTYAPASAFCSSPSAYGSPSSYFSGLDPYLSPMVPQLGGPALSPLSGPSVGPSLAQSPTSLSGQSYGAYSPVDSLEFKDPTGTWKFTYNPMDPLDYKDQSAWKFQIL

For TTACGT, the binding signal in the assay with FLI1 is 1.19 fold enrichment (6-mer frequency, TF over GST control); in the assay with ELK1 it was 1.09 fold enrichment (6-mer frequency, TF over GST control); with GABPA, 1.2 fold enrichment (6-mer frequency, TF over GST control); with ERG, 1.07 fold enrichment (6-mer frequency, TF over GST control); with ELF1 it was 1.07 fold enrichment (6-mer frequency, TF over GST control); with EHF, 1.1 fold enrichment (6-mer frequency, TF over GST control). Besides, the binding signal in the assay with SPI1 was 1.09 fold enrichment (6-mer frequency, TF over GST control); with ELK3, 1.05 fold enrichment (6-mer frequency, TF over GST control); with FEV, 1.04 fold enrichment (6-mer frequency, TF over GST control); in the assay with ETV5, 1.19 fold enrichment (6-mer frequency, TF over GST control); with HSF1, 1.21 fold enrichment (6-mer frequency, TF over GST control); in the assay with SPIC, 1.07 fold enrichment (6-mer frequency, TF over GST control). In addition, the binding signal is 1.11 fold enrichment (6-mer frequency, TF over GST control) with ELF4; 1.12 fold enrichment (6-mer frequency, TF over GST control) with ELK4; 1.2 fold enrichment (6-mer frequency, TF over GST control) with ETV2; 1.14 fold enrichment (6-mer frequency, TF over GST control) with ELF3; 1.74 fold enrichment (6-mer frequency, TF over GST control) in the assay with CRX; 1.06 fold enrichment (6-mer frequency, TF over GST control) with ETV1.
